Experimental data from the supplement of paper PMC3545927.
The other results are listed elsewhere or left out. The true hit rate is not given.

Target: furin, P09958
Experiment: furin cleavage Z-score vs untreated control; higher = more cleavage, active = 3.5 or more, inactive = 1 or less, 8 variable residues between constant flanks
Outline: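 Sequencing of released DNA, tagged with adapters by PCR, gave read counts used as abundance. That DNA was freed when purified furin cut N-terminally bead-bound 8-mer peptides fused to a cDNA oligonucleotide, in 0.01 ml reactions at 1:10 enzyme:substrate in 50 mM HEPES pH 7.5 with CaCl2 and NaCl, lasting 7.5, 15 or 30 min. The cleavage Z-score was the lowess-adjusted log count versus furin-free reactions, scaled by median absolute deviation.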

Sequence of furin, P09958 (P09958 whole entry): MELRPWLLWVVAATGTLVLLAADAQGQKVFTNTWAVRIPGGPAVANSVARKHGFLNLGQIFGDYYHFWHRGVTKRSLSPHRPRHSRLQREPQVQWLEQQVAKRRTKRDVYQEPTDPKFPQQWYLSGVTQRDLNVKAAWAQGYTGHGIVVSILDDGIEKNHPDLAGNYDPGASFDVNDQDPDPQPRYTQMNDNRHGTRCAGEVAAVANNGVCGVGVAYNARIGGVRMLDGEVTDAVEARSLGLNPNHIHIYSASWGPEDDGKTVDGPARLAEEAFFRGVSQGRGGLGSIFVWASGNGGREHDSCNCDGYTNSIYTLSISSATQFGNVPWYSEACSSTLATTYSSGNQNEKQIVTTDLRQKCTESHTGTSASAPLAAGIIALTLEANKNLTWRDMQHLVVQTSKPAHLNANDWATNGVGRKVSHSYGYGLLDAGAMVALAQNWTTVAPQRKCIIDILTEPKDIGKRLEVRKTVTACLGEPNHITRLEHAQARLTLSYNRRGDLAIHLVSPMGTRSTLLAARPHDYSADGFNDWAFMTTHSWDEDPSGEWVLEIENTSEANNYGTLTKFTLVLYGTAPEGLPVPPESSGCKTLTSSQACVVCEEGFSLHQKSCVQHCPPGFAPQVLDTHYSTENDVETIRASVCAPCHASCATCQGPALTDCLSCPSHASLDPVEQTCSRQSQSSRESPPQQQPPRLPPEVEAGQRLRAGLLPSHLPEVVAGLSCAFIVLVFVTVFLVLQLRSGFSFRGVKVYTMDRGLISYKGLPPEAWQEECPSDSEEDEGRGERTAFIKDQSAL

Row | Sequence | furin cleavage Z-score (7.5 min) | furin cleavage Z-score (15 min) | furin cleavage Z-score (30 min)
1 | CAESTLSTALAGNASASA [HC1329] | -0.324 (inactive) | 0.0602 (inactive) | 1.27
2 | CAEVPCHRPDAGNASASA [HC2411] | -1.49 (inactive) | -0.692 (inactive) | 0.135 (inactive)
3 | CAILSRKKRSAGNASASA [FS-598] | 13.1 (active) | 11 (active) | 8.58 (active)
4 | CAHNGRKKRSAGNASASA [FS-794] | 12.6 (active) | 13.4 (active) | 9.77 (active)
5 | CADTGYPKRSAGNASASA [FS-1587] | 0.338 (inactive) | -0.532 (inactive) | 2.06
6 | CAASSSKKRSAGNASASA [FS-1310] | 1.7 | 1.89 | 0.28 (inactive)
7 | CAHNGLRDLAAGNASASA [HC641] | -0.235 (inactive) | 0.0336 (inactive) | 0.434 (inactive)
8 | CAEVPCHFPSAGNASASA [HC2367] | 0.277 (inactive) | -0.0294 (inactive) | 0.605 (inactive)
9 | CAQPSSSRRDAGNASASA [FS-1251] | -0.0806 (inactive) | -1.03 (inactive) | -1.19 (inactive)
10 | CATPKRSRRDAGNASASA [FS-202] | 10.5 (active) | 10.4 (active) | 6.86 (active)
11 | CAEVVTSTWDAGNASASA [HC2251] | -0.232 (inactive) | -0.217 (inactive) | -0.0353 (inactive)
12 | CAVLTRSRRDAGNASASA [FS-573] | 15.8 (active) | 16 (active) | 10.2 (active)
13 | CAEVVTSRWVAGNASASA [HC2213] | 0.434 (inactive) | -0.178 (inactive) | 1.55
14 | CAEAWRSRRDAGNASASA [FS-761] | 5 (active) | 6.16 (active) | 5.62 (active)
15 | CATPTVATRDAGNASASA [HC282] | -1.53 (inactive) | 0.0271 (inactive) | -0.971 (inactive)
16 | CAWHSRRKRLAGNASASA [FS-210] | 9.83 (active) | 11.7 (active) | 10.6 (active)
17 | CALHSRNKRLAGNASASA [FS-607] | 7.17 (active) | 9.47 (active) | 6.69 (active)
18 | CAGPIRRKRLAGNASASA [FS-1526] | 11.1 (active) | 11.4 (active) | 9.25 (active)
19 | CALHSRPQRLAGNASASA [FS-939] | 0.578 (inactive) | 1.4 | 1.43
20 | CAGPQRQKKLAGNASASA [FS-1202] | -0.669 (inactive) | -1.47 (inactive) | -0.377 (inactive)
21 | CAKPARRKRLAGNASASA [FS-44] | 8.86 (active) | 9.53 (active) | 10.1 (active)
22 | CAKPARVSKDAGNASASA [FS-259] | -0.289 (inactive) | -0.617 (inactive) | -0.0479 (inactive)
23 | CANEMEECSQAGNASASA [HC1801] | -0.962 (inactive) | 0.682 (inactive) | -0.461 (inactive)
24 | CAETVTSTWVAGNASASA [HC2178] | -0.174 (inactive) | 0.0107 (inactive) | 0.00907 (inactive)
25 | CAVGGVEHRLAGNASASA [HC477] | 0.551 (inactive) | 1.48 | 0.304 (inactive)

Row | Sequence | furin cleavage Z-score (7.5 min) | furin cleavage Z-score (15 min) | furin cleavage Z-score (30 min)
26 | CAVQVRGKRLAGNASASA [FS-312] | 6.21 (active) | 7.9 (active) | 7.68 (active)
27 | CAARRRRKRLAGNASASA [FS-9] | 9.78 (active) | 12.2 (active) | 9.85 (active)
28 | CAQQELRKRLAGNASASA [FS-1390] | 0.809 (inactive) | 0.166 (inactive) | 1.43
29 | CAGQPGLKRSAGNASASA [FS-1203] | -1.59 (inactive) | 1.19 | -2.33 (inactive)
30 | CANKVRAKRSAGNASASA [FS-618] | 10.6 (active) | 10.4 (active) | 8.36 (active)
31 | CARRRRRKESAGNASASA [FS-2298] | 2.91 | 3.94 (active) | 2.81
32 | CARRATLKRSAGNASASA [FS-624] | 3.99 (active) | 5.42 (active) | 4.76 (active)
33 | CAVFSRDSRSAGNASASA [FS-103] | 2.25 | 0.692 (inactive) | 2.36
34 | CARRRRDSRSAGNASASA [FS-1267] | 9.84 (active) | 9.21 (active) | 7.48 (active)
35 | CAKGWRLLAPAGNASASA [HC671] | 0.0408 (inactive) | 0.181 (inactive) | -0.469 (inactive)
36 | CALPINALSNAGNASASA [HC1381] | 0.137 (inactive) | -0.538 (inactive) | -0.0923 (inactive)
37 | CAFWEGVFTGAGNASASA [HC939] | -1.63 (inactive) | 0.063 (inactive) | -1.49 (inactive)
38 | CATLTCGFADAGNASASA [HC223] | -1.51 (inactive) | -0.777 (inactive) | -0.721 (inactive)
39 | CAEVVTSTIVAGNASASA [HC2224] | 1.34 | 0.923 (inactive) | -0.591 (inactive)
40 | CAIEMEECSQAGNASASA [HC1784] | 0.115 (inactive) | -0.919 (inactive) | -0.409 (inactive)
41 | CARRRRAKRSAGNASASA [FS-1481] | 10 (active) | 9.95 (active) | 7.99 (active)
42 | CAMEECCQHLAGNASASA [HC34] | 0.752 (inactive) | -0.68 (inactive) | 0.844 (inactive)
43 | CAHPSRKRRAAGNASASA [FS-132] | 11.3 (active) | 11.3 (active) | 8.53 (active)
44 | CAHPVREARAAGNASASA [FS-1211] | 3.66 (active) | 5.02 (active) | 5.4 (active)
45 | CAERSRKRRAAGNASASA [FS-417] | 11.5 (active) | 10.5 (active) | 7.42 (active)
46 | CAHPNIEEVAAGNASASA [HC840] | 0.6 (inactive) | -0.828 (inactive) | 0.48 (inactive)
47 | CAERSREMRAAGNASASA [FS-1120] | 0.288 (inactive) | 0.367 (inactive) | -1.27 (inactive)
48 | CAHYVPESDAAGNASASA [HC1127] | -0.402 (inactive) | -0.697 (inactive) | -1.88 (inactive)
49 | CAERSRVCRCAGNASASA [FS-123] | -0.711 (inactive) | 0.103 (inactive) | 2.18
50 | CAESTRTRRAAGNASASA [FS-1522] | 8.54 (active) | 9.73 (active) | 8.09 (active)
